One assay relates to PPARg:RXRa IVT, anti-PPARg (NR concentration 270 nM, RXRa partner concentration 90 nM). Briefly: PBM binding z-score (relative to random genomic background probes); higher = stronger binding; sequences stand for … in GC…GCGATTGACAGCGTAGAATGAAGG
Put shortly: (§1)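 Each nuclear receptor dimer, without ligand, was incubated for 1 h on custom Agilent 4×180K protein-binding microarrays. Binding was detected with antibodies against each partner (one per run), and scanned fluorescence was regression-normalized. The binding z-scores are referenced to random human genomic background probes.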
CCAGACAGGAGAGAAGGTAACTCAGCCTCGATTA came in with a PBM binding z-score of -0.372.
Same read-out and setting: next, CGTCAAAGTTCAAGGTAACGTACCAGAAAGCAGC: 2.41; TCTAGTTGGTCACGGAAGTCACACACGACGGGTA: 2.31.
In turn, ATATGTAGGTTATCGGTTCATTCAGTTTGCGCAT showed a PBM binding z-score of 7.09.
Same read-out and setting: then CCTAGCAGGCCAATGTGGGTCACTCAAGGCTTGA, with 4.91; and TCATATAGGTAATACAGGTGAAAGTTGGCATCTA, with 3.7; and GCTAGCATGCCATTTGGGTCACTCAATGACGGGC, with 1.3.
For CGTCAAAGTTCAAGGTAACGTTACAGAAAGCAGC, the PBM binding z-score was determined as 2.42.
CCTTACGGGTCAAGGTTATAGCACGGGTGGTACG came in with a PBM binding z-score of 3.57.
CGAACTAGGGCATCCAGGACAGTGAATACATTGA: the PBM binding z-score was determined as 6.16.
Same read-out and setting: then TTATCAAGGTGAAGGTCGTTGATCCCTCTGTAGA, with 3.99.
Consider CCAGACAGGTGAAATGTAACTCAGTCTGGTACGC, for which the PBM binding z-score worked out at 0.99.
GATTCAGGGTCAAGGCCAGAGTACGCGTATTGAT: the PBM binding z-score is 4.63.
With CGTCCAAGGTCAATGCTAGGTAAGTGAAAGCATT, the PBM binding z-score amounted to 3.27.
For the sequence CTCGAAAGGTCGTGCTCAGGTGACTATACCAAAC, the PBM binding z-score was 2.13.
In turn, GCTGCTAGGTCCGGTTGGTCAGCTAACGGGTACG came in with a PBM binding z-score of -0.34.
On the same count and under the same terms, then TTACCAAGGTGAGCTGAGGTCGTTGACCCAACTC, with 2.03; and TCTATTAGTTGACGGGCAACCGACGAGTCCGTTT, with 0.118; and TTACCAAGGTGAACGTCGTTGATCCCTCTGTAGA, with 3.17.
GCTATTAGTCGAAAGGGCAACCGAATGATTCTCG yielded a PBM binding z-score of 0.458.
As to CCTAGCAGGCTAGGGTCACTCAAGCATTTCGCTT, the PBM binding z-score came out at 0.393.
Still for that read-out and setting: then CGTCCAAGGTCAAAAGTCAGTGAAGAGATGACGG, with 3.24.
In the case of ATCGAAAGATCGTGAGGTGAGTATACAGAAAGGC, the PBM binding z-score was 0.285.
On the same count and under the same terms, then CCTCGGAGGACCACAGGAGGTCAGAGCTGCCAGA, with -0.16; and TCGAGTAGGTTACCAATGGGGTATTCAGCTTTCT, with 2.46.
Same read-out and setting: next, AGAACGAGGGCACGCTGAGATGATAGCAGAGTAG: 3.41.
As for ATCTCTAAGTAAAGTTCAGTGAAAGATCGATAGA, the PBM binding z-score came out at 0.648.
Still for that read-out and setting: next, TCTTGTAGATCAAAAGAGGTTAAGAAAGTGCGCT: 0.83; ATATGTAGGTTAAGGGTCATTCAGGTTGGTTCGC: 7.64.
Same read-out and setting: next, CGAACTAGGTCACTGACAGGACAGTGAATAGTAA: 8.43; CCTACTGGGCCATCACGTCATTGATATCAACGTT: 3.56.
Regarding ACCATTAGTTGAGACGAGGGCAACCGATAGGTTG, the PBM binding z-score stood at 0.503.
In turn, TCGAGTAGGTTACCAATGGGGCATTCTGCTTTCT gave a PBM binding z-score of 2.53.
Regarding CAAACTAGGTCAAGAGGTCAATGTCCGCTTCCCG, the PBM binding z-score was found to be 8.12.
Turning to TAGCCTAGGTCATTCATGGGCCAGTATAGAAAGC, the PBM binding z-score turned out to be 2.53.
Sequence GCTTACGGGTCAAAGGTAATAGCATGAATAGAAT returned a PBM binding z-score of 5.28.
The sequence TTACCAAGGTAAAGGTCGTTGATCCCTCTGTAGA returned a PBM binding z-score of 3.8.
The sequence TCTTGTAGATCAACAGGGGGTTAAGAAAGATCGA gave a PBM binding z-score of 3.29.
Consider CAAACTAGGTCAAGGCCAAAGTCGGTTTGTGCCA, for which the PBM binding z-score was found to be 8.75.
CCAGACAGTTGAGAAGGTAACTCAGCCTCGATTA gave a PBM binding z-score of -0.312.

For a further assay, the system named is PPARg DBDmut:RXRa IVT, anti-PPARg (DBD mutation: PPARg1 K132A/R137A, NR concentration 270 nM, RXRa partner concentration 90 nM). The assay is described as above. The procedure, abridged: as §1
In turn, CCAGACAGGAGAGAAGGTAACTCAGCCTCGATTA had a PBM binding z-score of -0.415.
For the sequence CGTCAAAGTTCAAGGTAACGTACCAGAAAGCAGC, the PBM binding z-score came to 0.882.
TCTAGTTGGTCACGGAAGTCACACACGACGGGTA: the PBM binding z-score turned out to be 1.45.
In turn, ATATGTAGGTTATCGGTTCATTCAGTTTGCGCAT came in with a PBM binding z-score of 4.06.
As for CCTAGCAGGCCAATGTGGGTCACTCAAGGCTTGA, the PBM binding z-score is -0.196.
Take TCATATAGGTAATACAGGTGAAAGTTGGCATCTA: the PBM binding z-score stood at 1.17.
On the same count and under the same terms, next, GCTAGCATGCCATTTGGGTCACTCAATGACGGGC: 0.0302; CGTCAAAGTTCAAGGTAACGTTACAGAAAGCAGC: 0.621; CCTTACGGGTCAAGGTTATAGCACGGGTGGTACG: 0.0487.
As to CGAACTAGGGCATCCAGGACAGTGAATACATTGA, the PBM binding z-score was found to be 1.33.
On the same count and under the same terms, next, TTATCAAGGTGAAGGTCGTTGATCCCTCTGTAGA: 1.51; CCAGACAGGTGAAATGTAACTCAGTCTGGTACGC: -0.289.
Still for that read-out and setting: then GATTCAGGGTCAAGGCCAGAGTACGCGTATTGAT, with 1.51; and CGTCCAAGGTCAATGCTAGGTAAGTGAAAGCATT, with 0.401.
In the case of CTCGAAAGGTCGTGCTCAGGTGACTATACCAAAC, the PBM binding z-score is -0.324.
Regarding GCTGCTAGGTCCGGTTGGTCAGCTAACGGGTACG, the PBM binding z-score is -1.47.
For TTACCAAGGTGAGCTGAGGTCGTTGACCCAACTC, the PBM binding z-score was 0.277.
TCTATTAGTTGACGGGCAACCGACGAGTCCGTTT displayed a PBM binding z-score of 0.163.
In turn, TTACCAAGGTGAACGTCGTTGATCCCTCTGTAGA returned a PBM binding z-score of 0.0811.
Still for that read-out and setting: next, GCTATTAGTCGAAAGGGCAACCGAATGATTCTCG: 0.65; CCTAGCAGGCTAGGGTCACTCAAGCATTTCGCTT: -1.9; CGTCCAAGGTCAAAAGTCAGTGAAGAGATGACGG: 0.212.
On the same count and under the same terms, next, ATCGAAAGATCGTGAGGTGAGTATACAGAAAGGC: 0.657; CCTCGGAGGACCACAGGAGGTCAGAGCTGCCAGA: -0.752; TCGAGTAGGTTACCAATGGGGTATTCAGCTTTCT: -0.47.
In turn, AGAACGAGGGCACGCTGAGATGATAGCAGAGTAG returned a PBM binding z-score of 0.615.
Same read-out and setting: next, ATCTCTAAGTAAAGTTCAGTGAAAGATCGATAGA: 1.26.
Same read-out and setting: next, TCTTGTAGATCAAAAGAGGTTAAGAAAGTGCGCT: 0.0222; ATATGTAGGTTAAGGGTCATTCAGGTTGGTTCGC: 1.5.
In turn, CGAACTAGGTCACTGACAGGACAGTGAATAGTAA gave a PBM binding z-score of 0.923.
For CCTACTGGGCCATCACGTCATTGATATCAACGTT, the PBM binding z-score was 0.399.
ACCATTAGTTGAGACGAGGGCAACCGATAGGTTG showed a PBM binding z-score of 0.491.
Consider TCGAGTAGGTTACCAATGGGGCATTCTGCTTTCT, for which the PBM binding z-score was -0.301.
Consider CAAACTAGGTCAAGAGGTCAATGTCCGCTTCCCG, for which the PBM binding z-score was 2.46.
On to TAGCCTAGGTCATTCATGGGCCAGTATAGAAAGC, for which the PBM binding z-score came to 0.271.
On the same count and under the same terms, next, GCTTACGGGTCAAAGGTAATAGCATGAATAGAAT: 1.42; TTACCAAGGTAAAGGTCGTTGATCCCTCTGTAGA: 1.13.
TCTTGTAGATCAACAGGGGGTTAAGAAAGATCGA yielded a PBM binding z-score of 5.31.
For CAAACTAGGTCAAGGCCAAAGTCGGTTTGTGCCA, the PBM binding z-score amounted to 3.6.
With CCAGACAGTTGAGAAGGTAACTCAGCCTCGATTA, the PBM binding z-score was determined as 0.611.

Values taken from the supplement of paper PMC6555819.
